According to PubChem BioAssay AID2284356 (EPA ToxCast):
Results filed as inconclusive are left out. Active and inactive are the calls of the source. How the source made its calls: active means hit-call score of the fitted dose curve at least 0.9, where 1 is the maximum; inconclusive means response in the unintended direction; inactive means score below 0.9.

Each molecule was assayed against zebrafish Estrogen Receptor (ER1), esr1 (gene 259252) (UniProt P57717) (assay: ATG_zfER1_EcoTox2: Attagene TRANS-FACTORIAL EcoTox-2 HepG2 Assay for zebrafish Estrogen Receptor (ER1)).
Description: ATG_EcoTox2 is a cell-based, multiplexed assay created by modifying the existing Attagene TRANS-FACTORIAL system to include a panel of nuclear receptors from some or all the following species: human (Homo sapiens), african clawed frog (Xenopus laevis), rainbow trout (Oncorhynchus mykiss), japanese medaka (Oryzias latipes), and zebrafish (Danio rerio). The ECOTOX2-FACTORIAL format uses HepG2, a human liver cell line, with measurements taken at 24 hours after chemical dosing in a 24-well plate. ATG_zfER1_EcoTox2 is one of 29 assay components calculated in the ATG_EcoTox2 assay. It is designed to make measurements of mRNA induction, a form of inducible reporter, as detected with fluorescence intensity signals by Reverse transcription polymerase chain reaction (RT-PCR) and Capillary electrophoresis technology.The assay endpoint ATG_zfER1_EcoTox2 was analyzed in the positive analysis fitting direction relative to DMSO as the negative control and baseline of activity. Using a type of inducible reporter, measures of mRNA for gain-of-signal activity can be used to understand the reporter gene at the transcription factor-level as they relate to the gene ER. Furthermore, this assay endpoint can be referred to as a primary readout, because this assay has produced multiple assay endpoints where this one serves a reporter gene function. To generalize the intended target to other relatable targets, this assay endpoint is annotated to the nuclear receptor intended target family, where the subfamily is steroidal.
Human liver HepG2 cells are transiently transfected with multiple reporter transcription units (MRTUs) in 6-well plates using FuGene 6 reagent (Roche; 3 ml FuGene/1 mg DNA). The MRTU constructs are regulated by a cis-regulating element (promoter). Each RTU expresses a GAL4-UAS that regulates the transcription of a nearby target reporter gene sequence. A major difference between the CIS and TRANS system is that in CIS activities of endogenous TFs are measured, whereas the TRANS assay evaluates changes in activities of exogenous, chimeric NR-Gal4 proteins. […] At the end of 24 hour incubation, total RNA was isolated using TriZol reagent (Invitrogen). The isolated RNA is then reverse-transcribed using oligo(dT) primer and Mo-MLV reverse transcriptase (Invitrogen) with DNAse I (Ambion) treatment for 30 min. The one-tenth of the produced cDNA was amplified by PCR using Taq DNA polymerase (Invitrogen) and two reporter sequence-specific primers. The PCR products were fluorescently labeled by primer extension with 6-arboxyfluorescein (6-FAM) 5'-labeled reporter sequence-specific primer (2 min at 95 C, 20 s at 68 C and 10 min at 72 C) and these products were digested with 5U of HpaI (New England Biolabs) for 2h at 37 C. The fragments were purified using Qiaquick PCR columns (Qiagen), analyzed on an ABI 3130xL genetic analyzer (Applied Biosystems) with peak positions identified by using a set of X-rhodamine (ROX)-labeled MapMarker1000 molecular weight standards (BioVentures). The raw capillary electrophoresis data was processed using Attagraph software (Attagene).

Sequence of zebrafish Estrogen Receptor (ER1), esr1 (gene 259252) (P57717 whole entry, looked up): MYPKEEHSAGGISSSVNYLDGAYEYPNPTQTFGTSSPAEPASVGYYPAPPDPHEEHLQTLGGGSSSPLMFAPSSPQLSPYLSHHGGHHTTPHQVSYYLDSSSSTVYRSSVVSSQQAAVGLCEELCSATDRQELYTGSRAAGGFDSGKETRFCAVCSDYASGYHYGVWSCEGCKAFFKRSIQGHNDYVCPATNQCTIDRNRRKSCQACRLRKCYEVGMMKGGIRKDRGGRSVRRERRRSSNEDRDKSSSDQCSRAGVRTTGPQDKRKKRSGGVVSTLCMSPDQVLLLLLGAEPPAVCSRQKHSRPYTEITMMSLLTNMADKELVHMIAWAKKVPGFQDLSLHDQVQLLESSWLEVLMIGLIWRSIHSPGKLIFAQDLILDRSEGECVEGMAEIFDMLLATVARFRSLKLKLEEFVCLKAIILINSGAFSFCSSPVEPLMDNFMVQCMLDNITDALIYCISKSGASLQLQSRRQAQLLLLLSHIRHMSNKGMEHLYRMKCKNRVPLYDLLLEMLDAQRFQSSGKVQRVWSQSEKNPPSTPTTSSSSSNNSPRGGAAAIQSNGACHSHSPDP

Row | Compound | outcome
1 | CC(C)(Oc1ccc(C2CC2(Cl)Cl)cc1)C(=O)O (centres undefined) | inactive
2 | Cc1ccc(C)c(OCCCC(C)(C)C(=O)O)c1 | inactive
3 | C[C@@H]1C[C@H]2[C@@H]3CCC4=CC(=O)C=C[C@]4(C)[C@@]3(F)[C@@H](O)C[C@]2(C)[C@@]1(O)C(=O)COP(=O)(O)O | inactive
4 | CC(C)OC(=O)C(C)(C)Oc1ccc(C(=O)c2ccc(Cl)cc2)cc1 | inactive
5 | CC(C)(Oc1ccc(Cl)cc1)C(=O)O | inactive
6 | C=C(c1ccc(C(=O)O)cc1)c1cc2c(cc1C)C(C)(C)CCC2(C)C | inactive
7 | CC(c1cc2ccccc2s1)N(O)C(N)=O (centres undefined) | inactive
8 | C[C@]12C=CC(=O)C=C1CC[C@@H]1[C@@H]2C(=O)C[C@@]2(C)[C@H]1CC[C@]2(O)C(=O)CO | inactive
9 | CC(C)(Oc1ccc(CCNC(=O)c2ccc(Cl)cc2)cc1)C(=O)O | inactive
